DT40 TDP1 CPT – DT40-hTDP1 cell growth loss with CPT; chicken DT40 Tdp1-/-;hTDP1 cells + 20 nM CPT, ATP luminescence, 48 h; Potency, µM (series often up to 46.2 µM), without a hit: at the top dose activity change, negative = growth inhibition, actives largely listed as inhibitors; actives 12% (n = 420,000); AID 686979; also: potency is read from the fitted curve at half-maximal effect; nearly all actives have a fitted effect of over 55% in size
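Cell growth measured by CellTiter-Glo luminescence after a minimum 48 h, 37 C compound exposure with 20 nM CPT in Tdp1-knockout DT40 cells stably expressing hTDP1, seeded 400/well; qHTS titration format.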
IL1B secr inh – inhibitors of inflammasome signaling (IL-1 beta secretion). THP-1 LPS/ATP IL-1B secretion, AlphaLISA, 16 h; stronger effect = lower value. activity change, % at 57.5 µM. actives 4.7% (n = 360,000); in the data active = activity change below about -50%; inconclusive = mostly about -30% to -49%
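Secreted IL-1B measured by AlphaLISA bead assay after 16 h compound exposure of THP-1 cells; compounds (final up to 57.5 uM) added 1 h before LPS (250 ng/mL) and ATP (1.25 mM) stimulation; lower signal means less secretion.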
VP16 counter – Gal4-VP16 reporter inhibition counter-screen; Drosophila S2 Gal4-VP16 UAS-luciferase, luminescence, 20 h; Potency, µM (doses to about 53.6 µM), inactives show top-dose activity, negative = inhibition, actives largely listed as inhibitors; actives 3.5% (n = 310,000);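 also: Gal4-VP16 expression switched on by copper sulfate through the metallothionein promoter; potency is read from the fitted curve at half-maximal effect; nearly all actives have a fitted effect of over 50% in size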
RORgamma inh – inhibitors of mouse ROR gamma transcriptional activity. P51450. actives 5.4% (n = 310,000). Potency, µM (doses to about 53.6 µM), for the others: at the highest dose activity change, negative = inhibition, usual class: inhibitors. Drosophila S2 Gal4-RORgamma UAS-luciferase reporter, 20 h; also: potency is read from the fitted curve at half-maximal effect; nearly all actives have a fitted effect of over 60% in size
Target sequence (P51450 whole entry, looked up, the tested form may be a part): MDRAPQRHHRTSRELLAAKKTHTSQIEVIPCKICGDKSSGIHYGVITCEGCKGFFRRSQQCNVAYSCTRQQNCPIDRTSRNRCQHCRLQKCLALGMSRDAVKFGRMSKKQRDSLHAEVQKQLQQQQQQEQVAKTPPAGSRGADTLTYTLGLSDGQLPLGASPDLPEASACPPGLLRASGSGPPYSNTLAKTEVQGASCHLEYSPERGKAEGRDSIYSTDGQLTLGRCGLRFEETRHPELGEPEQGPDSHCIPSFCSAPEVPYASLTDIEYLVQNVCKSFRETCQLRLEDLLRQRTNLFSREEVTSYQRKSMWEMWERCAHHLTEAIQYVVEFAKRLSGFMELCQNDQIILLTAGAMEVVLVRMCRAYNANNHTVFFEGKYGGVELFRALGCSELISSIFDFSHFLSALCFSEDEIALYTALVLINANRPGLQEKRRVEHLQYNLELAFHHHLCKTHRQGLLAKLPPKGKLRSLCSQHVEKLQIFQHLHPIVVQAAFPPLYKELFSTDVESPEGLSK
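In this cell-based reporter format, copper sulfate (700 uM final) drives Gal4–ROR gamma fusion expression from a metallothionein promoter in Drosophila Schneider cells; compounds preincubated 1 hr, reporter read after 20 hr at ambient temperature.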
TDP1 cell noCPT – qHTS for Inhibitors of human tyrosyl-DNA phosphodiesterase 1 (TDP1): qHTS in cells in absence of CPT; DT40 Tdp1-/- hTDP1 cells, no CPT, ATP luminescence, 48 h; Potency, µM (top dose mostly 46.2 µM), for inactives: top-dose activity change, negative = growth inhibition, usual class: inhibitors; actives 15% (n = 420,000); also: potency is read from the fitted curve at half-maximal effect; nearly all actives have a fitted effect of over 55% in size
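DT40 Tdp1-/-;hTDP1 cells, no CPT (DMSO vehicle only), 400 cells/well; compounds pin-transferred; ≥48 hr, 37 °C; CellTiter-Glo 30 min RT dark, luminescence read.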
ELG1 DNA repair – blocks ELG1-dependent DNA repair in HEK293T cells | HEK293T ELG1-luciferase reporter, luminescence, 16 h; DNA damage induced by 5-fluorouridine | Potency, µM (doses to about 46.1 µM), inactives show at the top dose activity change, negative = inhibition, actives largely listed as inhibitors | actives 2.3% (n = 330,000); also: potency is read from the fitted curve at half-maximal effect; nearly all actives have a fitted effect of over 55% in size
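Step one: seed 2,000 cells per well. Step two: pin-transfer compound or DMSO alongside 5-fluorouridine. Step three: incubate 16 hr, 37 °C, 5% CO2. Step four: add ONE-Glo, wait 30 min, read luminescence.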
* = called active by the depositor; ? = inconclusive; . = not tested or not shown; [ ] = another dose, or the depositor's remark. Most compounds without a hit are left out; they make up all but 21% or so of the library. Unless noted, calls follow the shape of the dose curve; as a rule, active = well fitted curve in the direction sought with a large enough effect; inconclusive = small, poorly fitted or top-dose-only effect, or another doubt; inactive = no such curve, though single readings can be large; an effect the other way counts as inactive or inconclusive. % is scaled to controls: 0 for no effect and ±100 for the full control effect.

SMILES	DT40 TDP1 CPT	IL1B secr inh	VP16 counter	RORgamma inh	TDP1 cell noCPT	ELG1 DNA repair
Cc1ccccc1-n1c(SCC(=O)Nc2ccccc2)nc2nc3c(cc2c1=O)CCCC3	?	-5	-13%	-41%	16µM*	23µM*
COc1ccc(-c2cc(C(F)F)n3ncc(C(=O)N4CCc5ccccc5C4)c3n2)cc1	?	?	12%	-5%	?	2%
CCOC(=O)c1sc2ccc(S(=O)(=O)N3CCCCC3)cc2c1N	14µM*	-29	-7%	?	?	?
C=C(C)C(O)/C=C/c1ccc(C)cc1 (stereo unspecified)	.	.	-2%[10 µM]	5%[10 µM]	.	.
Cc1ccc(S(=O)(=O)NCCC(=O)N2CC(C)OC(C)C2)cc1C (stereo unspecified)	7%	1	.	.	0%	?
Cc1noc(C)c1-c1ccc2ncnc(N3CCC(C(=O)O)CC3)c2c1	?	.	4%	-31%	-3%	.
COc1ccccc1-c1nnc2sc(C3CCCCC3)nn12	?	-2	-3%	-15%[10 µM]	?	-6%
COc1cccc2c1C(=O)c1c(O)c3c(c(O)c1C2=O)C[C@](O)(C(=O)CO)C[C@H]3O[C@@H]1C[C@H](N)[C@H](O)[C@H](C)O1	.	.	7.1µM*	1.1µM*	.	.
COc1ccc(CCn2c(N)c(C(=O)NCc3ccco3)c3nc4ccccc4nc32)cc1OC	23µM*	-20	-11%	27%	16µM*	10µM*
CCOc1ccc(S(=O)(=O)N2CCN(c3ccc(C)cc3C)CC2)cc1	?	20	-7%	?	?	1%
COc1cc(C(=O)Nc2ccc(NC(=O)c3ccc(C(C)(C)C)cc3)cc2)cc(OC)c1OC	2.9µM*	.	.	.	3.3µM*	.
CCN1CCN(Cc2nc3c(c(=O)n(C)c(=O)n3C)n2CCCc2ccccc2)CC1	.	.	4%	-3%	.	-1%
COc1ccc(NS(=O)(=O)c2cc(NC(=O)c3cnc(C)cn3)ccc2N2CCCCC2)cc1	?	-9	-2%	29%	?	-1%
Cc1ccc(S(=O)(=O)N2CCOCC2)cc1NC(=O)CN1CCN(c2ccc(O)cc2)CC1	?	26	2%	11%	26µM*	-15%
COc1ccccc1NC(=O)N1CCN(c2ccc3nnc(-c4ccc(F)cc4)n3n2)CC1	18µM*	-52*	?	-12%	?	?
CNC(=S)N/N=C/c1ccccc1Cl	?	-50*	5.6µM*	4µM*	?	?
Cn1c(=O)cc2c3c(c(N4CCCCC4)ccc31)C(=O)c1ccccc1-2	?	-13	-13%	-23%	10µM*	?
O=C(Cn1c(=O)n(Cc2ccc3c(c2)OCO3)c(=O)c2oc3ccccc3c21)Nc1ccccc1	-21%	.	.	.	-29%	.
C=CCC(NC(=O)N(C)C)(C(C)=O)C(=O)OC (stereo unspecified)	23%	7	.	.	8%	.
Cc1ccc(-c2cc(C(F)F)n3ncc(C(=O)N4CCN(c5ccccn5)CC4)c3n2)cc1	?	-8	-28%	45%	?	3.7µM*
Cc1ccc(C2c3cccn3CCN2S(=O)(=O)c2ccc([N+](=O)[O-])cc2)cc1 (stereo unspecified)	?	.	.	.	18µM*	.
CNC(=O)c1c(NC(=O)c2ccco2)sc(C)c1C	9%	?	.	.	-11%	?
C[C@H](NC(=O)c1ccco1)C(=O)NCc1cccs1	4%	6	.	.	13%	9%
CCN(CC)S(=O)(=O)c1ccc(N2CCc3cc(OC)c(OC)cc3C2)nc1	18µM*	-91*	-16%	39%	?	-10%
CCCCNC(=O)c1nn2c(C(F)(F)F)cc(-c3ccccc3)nc2c1Br	?	-5	0%	?	21µM*	-10%
COc1ccc(CN(C(=S)Nc2ccccc2)C2CC(=O)N(c3ccc(F)cc3)C2=O)cc1 (stereo unspecified)	?	9	-13%	35%	?	-1%
CC(C)N(c1ccccc1)c1ccc(NC(=O)CCl)cc1	16µM*	-100*	?	?	2.6µM*	-21%
Cc1cccc(N2CCN(C(=O)NC3CCCCC3)CC2C)c1 (stereo unspecified)	-28%	-12	-3%	34%	-8%	-24%

Screening data (PubChem BioAssay)
